# According to PubChem BioAssay:
# For part of these data: Potency and affinity values are given separately. Active and inactive are the calls of the source.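 The calls were made as follows, unless noted: active = compound raising the membrane signal above positive-control mean plus 3 SD in both repeats, and a primary screen hit; inactive = the rest.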
# How the values were obtained:
# [1] = tested on: TRPC4 beta (transient receptor potential cation channel C4), mouse; experiment: activators of mouse TRPC4 channel, confirmation, cell-based, Fluo4 calcium, HEK293 TRPC4beta/mu-opioid, duplicates, 10 µM (AID 2426;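 active = fluorescence ratio normalized to control raised more than 50% in primary screen plus both repeat runs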); settings: Fluo4 calcium fluorescence, at 10 µM; hits give high values
# [2] = tested on: transient receptor potential cation channel C4 beta (TRPC4), mouse; experiment: activators of mouse TRPC4 channel, confirmation, cell-based, second round, Fluo4, HEK293 TRPC4beta/mu-opioid, 1 µM (AID 2461;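 active = primary screen active and over 50% activation in each of two duplicate runs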); settings: Fluo4 calcium fluorescence, at 1 µM; hits give high values
# [3] = tested on: TRPC4 (transient receptor potential cation channel C4 beta), mouse; experiment: positive allosteric modulators of mouse TRPC4, confirmation, cell-based, second round, Fluo-4, HEK293 TRPC4beta/mu-opioid, 1 µM (AID 2554;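 active = primary screen hit whose fluorescence ratio, in both repeats, exceeds the weak agonist control mean by 3 SD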); settings: DAMGO EC20, Fluo-4 calcium flux, at 1 µM; hits give high values
# [4] = tested on: TRPC4 beta (transient receptor potential cation channel C4), mouse; experiment: positive allosteric modulators of mouse TRPC4, confirmation, cell-based, Fluo-4, HEK293 TRPC4beta/mu-opioid (AID 2555;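 active = primary screen hit whose calcium fluorescence ratio, in both repeats, exceeds the weak agonist control mean by 3 SD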); settings: DAMGO EC20, Fluo-4 calcium flux, at 10 µM; hits give high values
# [5] = molecular target: Short transient receptor potential channel 4 (Mus musculus) (UniProt Q9QUQ5); experiment: inhibitors of mouse TRPC4 channel, confirmation, cell-based, Fluo4, HEK293 TRPC4beta/mu-opioid (AID 2636;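 active = calcium signal cut by more than 3 SD below the full-agonist control yet still positive, in both repeats and the earlier primary screen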); settings: DAMGO, Fluo4 calcium flux, at 10 µM; hits give high values
# Chain of Short transient receptor potential channel 4 (Mus musculus) (Q9QUQ5 whole entry, looked up): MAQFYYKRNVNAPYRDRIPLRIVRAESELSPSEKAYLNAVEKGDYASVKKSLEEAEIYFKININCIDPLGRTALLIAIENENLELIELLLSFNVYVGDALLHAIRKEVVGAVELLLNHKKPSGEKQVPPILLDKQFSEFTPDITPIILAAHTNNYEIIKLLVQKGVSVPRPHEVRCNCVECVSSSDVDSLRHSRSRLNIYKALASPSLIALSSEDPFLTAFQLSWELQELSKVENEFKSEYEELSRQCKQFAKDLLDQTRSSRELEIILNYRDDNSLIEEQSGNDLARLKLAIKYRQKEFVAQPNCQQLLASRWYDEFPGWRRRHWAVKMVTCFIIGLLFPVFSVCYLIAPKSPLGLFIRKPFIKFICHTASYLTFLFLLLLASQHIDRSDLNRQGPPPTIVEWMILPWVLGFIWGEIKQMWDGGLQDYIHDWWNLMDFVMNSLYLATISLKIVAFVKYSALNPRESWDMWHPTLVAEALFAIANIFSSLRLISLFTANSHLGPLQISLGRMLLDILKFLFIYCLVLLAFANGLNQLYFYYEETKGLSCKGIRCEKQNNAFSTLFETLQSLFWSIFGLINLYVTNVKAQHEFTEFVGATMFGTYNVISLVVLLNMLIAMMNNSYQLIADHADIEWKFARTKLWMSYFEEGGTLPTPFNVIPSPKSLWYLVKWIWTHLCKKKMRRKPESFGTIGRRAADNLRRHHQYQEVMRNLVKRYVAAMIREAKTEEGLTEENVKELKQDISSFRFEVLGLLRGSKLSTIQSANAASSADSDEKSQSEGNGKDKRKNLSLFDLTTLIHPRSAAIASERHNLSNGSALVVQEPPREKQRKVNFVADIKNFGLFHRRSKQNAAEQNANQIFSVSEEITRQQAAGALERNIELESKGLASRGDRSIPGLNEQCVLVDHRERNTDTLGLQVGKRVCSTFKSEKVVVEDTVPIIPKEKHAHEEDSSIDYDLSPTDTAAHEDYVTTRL
# [6] = molecular target: Short transient receptor potential channel 4 (Mus musculus) (UniProt Q9QUQ5); experiment: inhibitors of mouse TRPC4 channel, confirmation, cell-based, second round, Fluo4, HEK293 TRPC4beta/mu-opioid, 1 µM (AID 2637;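 active = calcium signal ratio cut to more than 3 SD under the fully stimulated control mean yet still positive, in both repeats and the primary screen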); settings: Fluo4 calcium flux, DAMGO, at 1 µM; hits give high values
# [7] = molecular target: Short transient receptor potential channel 4 (Mus musculus) (UniProt Q9QUQ5); experiment: mouse TRPC4 channel activators, dose response, cell-based, HEK293 TRPC4/mu-opioid, Fluo-4 calcium (AID 434937;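 active = primary screen activator hit with a dose response curve and TRPC4 channel activation at any tested dose; inactive = no activation, no dose response, or not a primary hit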)
# [8] = molecular target: Short transient receptor potential channel 4 (Mus musculus) (UniProt Q9QUQ5); experiment: TRPC4 positive allosteric modulators, dose response, cell-based, HEK293 TRPC4/mu-opioid, Fluo-4 calcium, EC20 DAMGO (AID 434941;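 active = earlier screen potentiator hit that boosts the TRPC4 ion channel at some dose, with a dose response; inactive = no potentiation, no dose response, or not a prior hit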;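 also: calcium entry triggered by an EC20 dose of DAMGO at the co-expressed mu-opioid receptor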)
# [9] = molecular target: Short transient receptor potential channel 4 (Mus musculus) (UniProt Q9QUQ5); experiment: mouse TRPC4 channel inhibitors, dose response, cell-based, HEK293 TRPC4/mu-opioid, Fluo-4 calcium (AID 434942;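 active = primary screen inhibitor hit that blocks the TRPC4 channel at some tested dose, yielding a dose curve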)
# [10] = molecular target: Short transient receptor potential channel 6 (Mus musculus) (UniProt Q61143); experiment: inhibition of mouse TRPC6 channel, confirmation, selectivity assay for TRPC4 inhibitor project, cell-based, HEK293, membrane potential dye, duplicate (AID 434948;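 active = active in primary screen and both duplicates, each dropping signal beyond three positive-control SD with fluorescence still positive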); settings: HEK293 TRPC6, membrane potential dye fluorescence, at 10 µM, stimulated with maximal-effect acetylcholine; hits give high values
# Chain of Short transient receptor potential channel 6 (Mus musculus) (Q61143 whole entry, looked up): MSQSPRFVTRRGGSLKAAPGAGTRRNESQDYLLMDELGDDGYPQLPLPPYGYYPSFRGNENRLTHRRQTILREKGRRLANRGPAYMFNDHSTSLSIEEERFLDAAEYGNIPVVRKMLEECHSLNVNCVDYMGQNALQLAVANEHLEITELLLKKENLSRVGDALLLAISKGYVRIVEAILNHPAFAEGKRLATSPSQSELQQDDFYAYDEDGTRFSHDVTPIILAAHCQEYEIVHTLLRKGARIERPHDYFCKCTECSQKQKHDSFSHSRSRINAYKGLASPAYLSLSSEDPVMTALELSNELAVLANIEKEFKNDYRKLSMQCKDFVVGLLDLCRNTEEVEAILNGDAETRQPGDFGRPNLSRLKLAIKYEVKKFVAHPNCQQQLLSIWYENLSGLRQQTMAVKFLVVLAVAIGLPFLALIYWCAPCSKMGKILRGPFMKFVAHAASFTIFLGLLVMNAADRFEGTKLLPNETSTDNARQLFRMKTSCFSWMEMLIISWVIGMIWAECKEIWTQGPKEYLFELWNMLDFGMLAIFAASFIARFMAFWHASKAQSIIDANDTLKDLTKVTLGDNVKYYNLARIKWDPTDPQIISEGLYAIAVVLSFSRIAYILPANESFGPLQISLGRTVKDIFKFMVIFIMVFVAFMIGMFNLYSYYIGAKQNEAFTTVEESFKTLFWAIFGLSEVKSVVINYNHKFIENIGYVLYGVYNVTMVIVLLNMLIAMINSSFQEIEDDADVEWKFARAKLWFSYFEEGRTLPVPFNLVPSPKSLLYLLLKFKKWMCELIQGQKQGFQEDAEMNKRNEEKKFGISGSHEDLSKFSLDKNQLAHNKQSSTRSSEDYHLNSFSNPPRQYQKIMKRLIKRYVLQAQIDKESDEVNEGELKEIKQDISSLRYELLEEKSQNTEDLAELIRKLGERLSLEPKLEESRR
# [11] = molecular target: Short transient receptor potential channel 6 (Mus musculus) (UniProt Q61143); experiment: activation of mouse TRPC6 channel, confirmation, selectivity assay for TRPC4 activator project, cell-based, HEK293, membrane potential dye, duplicate (AID 434950;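 active = membrane potential signal rise above negative control mean plus 3 SD in both duplicates, also active in the earlier TRPC4 screen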;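 as to activation: 0% = buffer only wells and 100% = acetylcholine maximal-effect wells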); settings: HEK293 TRPC6, membrane potential fluorescence, at 10 µM; hits give high values
# [12] = molecular target: Short transient receptor potential channel 6 (Mus musculus) (UniProt Q61143); experiment: TRPC6 potentiation by TRPC4 potentiator hits, confirmation, selectivity assay for TRPC4 potentiator project, HEK293 cells, membrane potential dye, duplicate (AID 434952); settings: HEK293 TRPC6, membrane potential dye fluorescence, at 10 µM, maximal acetylcholine added after compound; hits give high values
# [13] = molecular target: Short transient receptor potential channel 4 (Mus musculus) (UniProt Q9QUQ5); experiment: calcium flux activators in TRPC4/5HT1a cells, counter-screen for TRPC4 activator project, cell-based, second counter screen, HEK293 TRPC4/5HT1a, Fluo-4 (AID 434977;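 active = calcium signal rise above buffer-control mean plus 5 SD in both duplicates, and also a hit in the primary screen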); settings: Fluo-4 calcium flux, at 10 µM; hits give high values
# [14] = calcium flux inhibitors in TRPC4/5HT1a cells, confirmation, counter-screen for TRPC4 inhibitor project, cell-based, second counter screen, HEK293 TRPC4/5HT1a, Fluo-4 (AID 434978;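 active = primary screen active whose calcium signal fell more than 3 SD beyond the full-serotonin control mean in both duplicate plates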;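 as to outcome: serotonin given first at submaximal then at maximal dose after compound preincubation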); settings: Fluo-4 calcium flux, at 10 µM, serotonin added to trigger calcium flux; hits give high values
# [15] = tested on: TRPC4 (mouse), co-expressed with 5HT1a in HEK293; experiment: calcium flux potentiators in TRPC4/5HT1a cells, confirmation, counter-screen for TRPC4 potentiator project, cell-based, second counter screen, HEK293 TRPC4/5HT1a, Fluo-4 (AID 434979;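 active = signal rise over 3 SD above mean of control wells given weak agonist, in both repeats and first screen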); settings: Fluo-4 calcium flux, at 10 µM, serotonin added at its EC20 dose; hits give high values
# [16] = calcium flux activation in mu-opioid HEK293 cells, confirmation, counter-screen for TRPC4 activator project, cell-based, HEK293 mu-opioid receptor line (AID 449723;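 active = hit in primary screen, with calcium signal over 5 SD above buffer well mean in both duplicates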;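 also: counter screen cells carry the mu-opioid receptor alone and lack TRPC4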); settings: Fluo-4 calcium fluorescence, at 10 µM; hits give high values
# [17] = calcium flux enhancement in mu-opioid HEK293 cells, confirmation, counter-screen for TRPC4 allosteric potentiator project, cell-based, HEK293 mu-opioid receptor line (AID 449724;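 active = calcium signal rise more than 3 SD above the low-dose agonist control mean, in both duplicate plates and the primary screen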); settings: Fluo-4 calcium flux, at 10 µM, compound added before EC20 DAMGO stimulus; hits give high values
smiles,measurement,setting,value
COc1cc(CNC2CCCCCCC2)cc(Br)c1OCC#N,outcome,[1],inactive
same,outcome,[2],inactive
same,outcome,[3],inactive
same,outcome,[4],inactive
same,outcome,[5],inactive
same,outcome,[6],inactive
same,outcome,[7],inactive
same,outcome,[8],inactive
same,outcome,[9],inactive
same,outcome,[10],inactive
same,outcome,[11],inactive
same,outcome,[12],inactive
same,outcome,[13],inactive
same,outcome,[14],inactive
same,outcome,[15],inactive
same,outcome,[16],inactive
same,outcome,[17],inactive
CC1(C)CC(=O)C(C=NCCN2CCN(C(=O)CCl)CC2)=C(O)C1,outcome,[1],inactive
same,outcome,[2],inactive
same,outcome,[3],inactive
same,outcome,[4],inactive
same,outcome,[5],inactive
same,outcome,[6],inactive
same,outcome,[7],inactive
same,outcome,[8],inactive
same,outcome,[9],inactive
same,outcome,[10],inactive
same,outcome,[11],inactive
same,outcome,[12],inactive
same,outcome,[13],inactive
same,outcome,[14],inactive
same,outcome,[15],inactive
same,outcome,[16],inactive
same,outcome,[17],inactive
Cc1cc(N2CCN(C)CC2)n2cc(-c3ccc(F)cc3)nc2n1,outcome,[1],inactive
same,outcome,[2],inactive
same,potentiation,[3],11% (active)
same,outcome,[4],inactive
same,outcome,[5],inactive
same,outcome,[6],inactive
same,outcome,[7],inactive
same,outcome,[8],inactive
same,outcome,[9],inactive
same,outcome,[10],inactive
same,outcome,[11],inactive
same,outcome,[12],inactive
same,outcome,[13],inactive
same,outcome,[14],inactive
same,potentiation,[15],26.1% (active)
same,outcome,[16],inactive
same,outcome,[17],inactive
COc1cc(CN2CCC(CO)(CCOc3ccccc3)CC2)cc(OC)c1,outcome,[1],inactive
same,outcome,[2],inactive
same,outcome,[3],inactive
same,outcome,[4],inactive
same,inhibition,[5],87% (active)
same,outcome,[6],inactive
same,outcome,[7],inactive
same,outcome,[8],inactive
same,outcome,[9],inactive
same,outcome,[10],inactive
same,outcome,[11],inactive
same,outcome,[12],inactive
same,outcome,[13],inactive
same,inhibition,[14],43.6% (active)
same,outcome,[15],inactive
same,outcome,[16],inactive
same,outcome,[17],inactive
COC(=O)CC(NC(=S)NC(=O)c1ccccc1)c1ccc(Br)cc1 (stereo not given),outcome,[1],inactive
same,outcome,[2],inactive
same,outcome,[3],inactive
same,potentiation,[4],35% (active)
same,outcome,[5],inactive
same,outcome,[6],inactive
same,outcome,[7],inactive
same,outcome,[8],inactive
same,outcome,[9],inactive
same,outcome,[10],inactive
same,outcome,[11],inactive
same,outcome,[12],inactive
same,outcome,[13],inactive
same,outcome,[14],inactive
same,potentiation,[15],12.5% (active)
same,outcome,[16],inactive
same,outcome,[17],inactive
C/C(N)=C(/C#N)C(=O)COC(=O)C1CCC(C(C)(C)C)CC1 (stereo not given),outcome,[1],inactive
same,outcome,[2],inactive
same,outcome,[3],inactive
same,outcome,[4],inactive
same,outcome,[5],inactive
same,outcome,[6],inactive
same,outcome,[7],inactive
same,outcome,[8],inactive
same,outcome,[9],inactive
same,outcome,[10],inactive
same,outcome,[11],inactive
same,outcome,[12],inactive
same,outcome,[13],inactive
same,outcome,[14],inactive
same,outcome,[15],inactive
same,outcome,[16],inactive
same,outcome,[17],inactive
CN1CCN(Cc2cccc(Oc3ccc(Cl)cc3)c2)CC1,outcome,[1],inactive
same,outcome,[2],inactive
same,potentiation,[3],22% (active)
same,outcome,[4],inactive
same,outcome,[5],inactive
same,outcome,[6],inactive
same,outcome,[7],inactive
same,outcome,[8],inactive
same,outcome,[9],inactive
same,outcome,[10],inactive
same,outcome,[11],inactive
same,outcome,[12],inactive
same,outcome,[13],inactive
same,outcome,[14],inactive
same,potentiation,[15],15.1% (active)
same,outcome,[16],inactive
same,outcome,[17],inactive
CC(=O)Oc1ccc(NC(=O)CCC2CCCCC2)c(C(=O)O)c1,outcome,[1],inactive
same,outcome,[2],inactive
same,outcome,[3],inactive
same,outcome,[4],inactive
same,inhibition,[5],68% (active)
same,outcome,[6],inactive
same,outcome,[7],inactive
same,outcome,[8],inactive
same,outcome,[9],inactive
same,outcome,[10],inactive
same,outcome,[11],inactive
same,outcome,[12],inactive
same,outcome,[13],inactive
same,outcome,[14],inactive
same,outcome,[15],inactive
same,outcome,[16],inactive
same,outcome,[17],inactive
CC1(C)CN=c2s/c(=C\c3ccc(Cl)cc3)c(=O)n2C1,outcome,[1],inactive
same,outcome,[2],inactive
same,outcome,[3],inactive
same,outcome,[4],inactive
same,outcome,[5],inactive
same,outcome,[6],inactive
same,outcome,[7],inactive
same,outcome,[8],inactive
same,outcome,[9],inactive
same,outcome,[10],inactive
same,outcome,[11],inactive
same,outcome,[12],inactive
same,outcome,[13],inactive
same,outcome,[14],inactive
same,potentiation,[15],25.3% (active)
same,outcome,[16],inactive
same,outcome,[17],inactive
O=C(N/N=C/c1cc2c(cc1Br)OCO2)c1cc2ccccc2o1,outcome,[1],inactive
same,outcome,[2],inactive
same,outcome,[3],inactive
same,outcome,[4],inactive
same,inhibition,[5],93% (active)
same,outcome,[6],inactive
same,outcome,[7],inactive
same,outcome,[8],inactive
same,outcome,[9],inactive
same,outcome,[10],inactive
same,outcome,[11],inactive
same,outcome,[12],inactive
same,outcome,[13],inactive
same,outcome,[14],inactive
same,outcome,[15],inactive
same,outcome,[16],inactive
same,outcome,[17],inactive
CC1CCN(CC(O)COCCC23CC4CC(CC(C4)C2)C3)CC1 (stereo not given),outcome,[1],inactive
same,outcome,[2],inactive
same,outcome,[3],inactive
same,outcome,[4],inactive
same,outcome,[5],inactive
same,outcome,[6],inactive
same,outcome,[7],inactive
same,outcome,[8],inactive
same,outcome,[9],inactive
same,outcome,[10],inactive
same,outcome,[11],inactive
same,outcome,[12],inactive
same,outcome,[13],inactive
same,outcome,[14],inactive
same,outcome,[15],inactive
same,outcome,[16],inactive
same,outcome,[17],inactive
Cn1c(=O)c2c(nc(CN3CCc4ccccc4C3)n2Cc2ccccc2)n(C)c1=O,outcome,[1],inactive
same,outcome,[2],inactive
same,potentiation,[3],40% (active)
same,outcome,[4],inactive
same,outcome,[5],inactive
same,outcome,[6],inactive
same,outcome,[7],inactive
same,outcome,[8],inactive
same,outcome,[9],inactive
same,outcome,[10],inactive
same,outcome,[11],inactive
same,outcome,[12],inactive
same,outcome,[13],inactive
same,outcome,[14],inactive
same,potentiation,[15],97.6% (active)
same,outcome,[16],inactive
same,outcome,[17],inactive
CC(C)Oc1ccc(CCC(=O)NNC(=S)NCc2ccccc2)cc1,outcome,[1],inactive
same,outcome,[2],inactive
same,outcome,[3],inactive
same,outcome,[4],inactive
same,outcome,[5],inactive
same,outcome,[6],inactive
same,outcome,[7],inactive
same,outcome,[8],inactive
same,outcome,[9],inactive
same,outcome,[10],inactive
same,activation,[11],37.5% (active)
same,outcome,[12],inactive
same,outcome,[13],inactive
same,outcome,[14],inactive
same,outcome,[15],inactive
same,outcome,[16],inactive
same,outcome,[17],inactive
CCOC(=O)CC(NC(=O)c1cc2cc(Cl)cc(Cl)c2oc1=O)c1cccc([N+](=O)[O-])c1 (stereo not given),outcome,[1],inactive
same,outcome,[2],inactive
same,outcome,[3],inactive
same,potentiation,[4],35% (active)
same,outcome,[5],inactive
same,outcome,[6],inactive
same,outcome,[7],inactive
same,outcome,[8],inactive
same,outcome,[9],inactive
same,outcome,[10],inactive
same,outcome,[11],inactive
same,outcome,[12],inactive
same,outcome,[13],inactive
same,outcome,[14],inactive
same,outcome,[15],inactive
same,outcome,[16],inactive
same,outcome,[17],inactive
O=C(NCCCN1CCN(CCCNC(=O)c2cccc(Cl)c2)CC1)c1cccc(Cl)c1,outcome,[1],inactive
same,outcome,[2],inactive
same,potentiation,[3],22% (active)
same,outcome,[4],inactive
same,outcome,[5],inactive
same,outcome,[6],inactive
same,outcome,[7],inactive
same,outcome,[8],inactive
same,outcome,[9],inactive
same,outcome,[10],inactive
same,outcome,[11],inactive
same,outcome,[12],inactive
same,outcome,[13],inactive
same,outcome,[14],inactive
same,potentiation,[15],11.3% (active)
same,outcome,[16],inactive
same,outcome,[17],inactive
